# Compound activity as filed in PubChem BioAssay.
# Sampled rows, rich in hits. Any-hit rate of the full collection: about 2.4%.
# Pol kappa inh-1: blocks human DNA polymerase kappa activity; Q9UBT6; purified Pol kappa, fluorescent DNA synthesis assay, 10 min; Potency, µM (doses to about 107 µM), inactives show at the top dose activity, negative = inhibition, most hits filed as inhibitors; actives 0.53% (n = 400,000); also: % is scaled to controls: 0 for no effect and ±100 for the full control effect
#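 Fluorescent qHTS in 1536-well format: enzyme (10 nM) and compound sat 15 min at room temperature before 50 nM substrate (final) was added. Signal taken at 0 and 10 min; no-enzyme buffer wells were negative controls.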
# Pol beta inh: inhibitors of human DNA polymerase beta; actives 1.3% (n = 340,000); P06746; Pol beta primer extension/strand displacement, fluorescence kinetic; Potency, µM (highest dose often 114 µM), without a hit: top-dose activity change, negative = inhibition, usual class: inhibitors; also: % is scaled to controls: 0 for no effect and ±100 for the full control effect
#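 Curves were derived by four-parameter Hill fits of normalized qHTS data. The kinetic fluorescent primer-extension read was taken at 0 and 10 min after 50 nM substrate, following a 15 min room-temperature preincubation of 10 nM enzyme with compounds.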
# Pol eta inh-1: blocks human DNA polymerase eta activity; recombinant Pol eta, fluorescent DNA replication assay; Potency, µM (top dose mostly 114 µM), for the others: top-dose activity change, negative = inhibition, actives largely listed as inhibitors; actives 1.2% (n = 390,000); also: % is scaled to controls: 0 for no effect and ±100 for the full control effect
#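 Pol eta at 10 nM preincubated with compounds 15 min at room temperature; reaction started with fluorescent substrate (50 nM final) and read kinetically at 0 and 10 min.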
# WRN inhibitor: blocks human WRN helicase; Q14191; actives 0.46% (n = 360,000); WRN helicase unwinding, fluorescent forked duplex, kinetic; Potency, µM (top dose mostly 114 µM), without a hit: at the highest dose activity change, negative = inhibition, actives largely listed as inhibitors; also: % is scaled to controls: 0 for no effect and ±100 for the full control effect; nearly all actives have a fitted effect of over 55% in size
#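 Fluorescence dequenching readout, ex 525 nm/em 598 nm, kinetic mode: forked duplex DNA (100 nM final) with adjacent fluorophore and quencher unwound by WRN (20 nM final) with 2 mM ATP. Compound preincubation 15 min, room temperature.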
# FEN1 inhibitor: human FEN1 inhibition. Potency, µM (top dose mostly 114 µM), inactives show at the top dose activity change, negative = inhibition, actives largely listed as inhibitors. actives 0.35% (n = 390,000). P39748. Recombinant FEN1 flap cleavage, fluorescence, 15 min; also: % is scaled to controls: 0 for no effect and ±100 for the full control effect; nearly all actives have a fitted effect of over 65% in size
#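 Enzyme 10 nM, 15 min RT preincubation with compound; start with substrate 50 nM final; reads at 0 and 15 min; qHTS titration, four-parameter Hill fit.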
# Pol iota inh: inhibitors of human DNA polymerase iota | Q9UNA4 | actives 1% (n = 390,000) | Potency, µM (titrated, usually from 115 µM), for the others: at the top dose activity, negative = inhibition, actives largely listed as inhibitors | Pol iota fluorescent replication assay, 10 min
# Target sequence (Q9UNA4 whole entry, looked up): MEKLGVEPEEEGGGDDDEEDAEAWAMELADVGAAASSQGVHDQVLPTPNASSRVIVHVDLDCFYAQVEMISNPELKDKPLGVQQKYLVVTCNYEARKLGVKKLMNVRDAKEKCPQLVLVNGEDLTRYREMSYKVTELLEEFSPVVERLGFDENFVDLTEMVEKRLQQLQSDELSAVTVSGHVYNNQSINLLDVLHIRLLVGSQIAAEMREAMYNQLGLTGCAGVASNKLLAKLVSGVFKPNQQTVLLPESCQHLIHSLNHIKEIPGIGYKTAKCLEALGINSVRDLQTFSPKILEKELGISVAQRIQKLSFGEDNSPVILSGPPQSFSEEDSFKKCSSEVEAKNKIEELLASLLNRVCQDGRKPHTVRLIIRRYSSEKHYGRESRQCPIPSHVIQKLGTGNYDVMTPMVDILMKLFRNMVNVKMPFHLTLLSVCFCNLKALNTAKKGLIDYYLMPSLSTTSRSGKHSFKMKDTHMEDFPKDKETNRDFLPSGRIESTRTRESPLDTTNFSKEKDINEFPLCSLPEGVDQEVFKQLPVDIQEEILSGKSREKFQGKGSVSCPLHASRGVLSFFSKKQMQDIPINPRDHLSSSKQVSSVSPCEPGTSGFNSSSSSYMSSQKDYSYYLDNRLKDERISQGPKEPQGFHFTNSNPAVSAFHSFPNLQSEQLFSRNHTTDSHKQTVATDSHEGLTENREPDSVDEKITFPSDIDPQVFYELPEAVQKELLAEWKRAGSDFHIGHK
#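 Fluorescent replication assay read twice, at 0 min and 10 min after adding 50 nM (final) substrate. Enzyme (10 nM) and compounds were first incubated 15 min at room temperature; enzyme-free buffer wells were negative controls.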
# Pol iota confirm: Confirm cherry-picked inhibitors of human polymerase iota; Pol iota primer extension, TAMRA/BHQ fluorescence; actives 77% (n = 1,500); shares compounds with Pol kappa inh-1; Potency, µM, hits mostly inhibitors
# Pol kappa inh-2: confirmation of human DNA polymerase kappa inhibitors | shares compounds with Pol eta inh-1 | purified Pol-kappa, fluorescent strand-displacement substrate | Potency, µM, most hits filed as inhibitors | actives 76% (n = 920)
# Pol eta inh-2: Pol eta (human) inhibition, cherry-pick confirmation | shares compounds with Pol eta inh-1 | Pol eta primer extension, TAMRA/BHQ fluorescence, 10 min | Potency, µM, usual class: inhibitors | actives 64% (n = 2,600)
# Active calls of the source: *; u = inconclusive; x = no result given; ! = not active in a repeat; [ ] = dose if it differs, or a comment. Calls follow the shape of the dose curve; as a rule, active = well fitted curve in the direction sought with a large enough effect; inconclusive = small, poorly fitted or top-dose-only effect, or another doubt; inactive = no such curve, though single readings can be large; an effect the other way counts as inactive or inconclusive. Potency is read from the fitted curve at half-maximal effect.
SMILES,Pol kappa inh-1,Pol beta inh,Pol eta inh-1,WRN inhibitor,FEN1 inhibitor,Pol iota inh,Pol iota confirm,Pol eta inh-2,others
O=C(O)c1ccc(/C=N/NC(=O)c2ccc(CN3c4cccc5cccc(c45)S3(=O)=O)cc2)cc1,u,u,22µM*,u,u,25µM*,u,60*,
Cc1ccc(SC2=C(N(C)C)C(=O)c3ccccc3C2=O)cc1,-19%,x,8.9µM*,-11%,-18%,20µM*,u,76*,
O=C(NCc1ccco1)c1ccc([N+](=O)[O-])o1,u,13µM*,40µM*,u,-19%,10µM*,42*,54*,
Cc1ccc(C)c(NC(=O)Cn2cc(C(=O)c3cccs3)c3ccccc32)c1,7%,u,8%,x,0%,-28%,x,x,
Cc1ccc(S(=O)(=O)NNC(=O)c2ccc(C(=O)N(c3ccccc3)c3ccccc3)cc2)cc1,-9%,x,x,x,-6%,-4%,x,x,
Cc1cc(Cl)ccc1NC(=O)Cn1nc(C)c2c(C)n(-c3ccccc3)nc2c1=O,u,40µM*,x,x,-1%,50µM*,75*,u,Pol kappa inh-2=47*
CCCSC1=N/C(=C\C=C\c2ccco2)C(=O)S1,22µM*,5.6µM*,7.1µM*,u,50µM*,10µM*,u,60*,
COc1cc2c(-c3ccc(O)cc3)nc3c(c(C)nn3-c3ccccc3)c2cc1OC,-11%,u,u,u,u,u,24*,67*,
Cc1ccnc2nc(C(=O)Nc3nc(-c4ccccn4)cs3)nn12,u,11µM*,79µM*,u,u,50µM*,67*,85*,
O=C(CN1C(=O)COc2ccc(S(=O)(=O)N3CCCC3)cc21)NCCc1ccc(Cl)cc1,-2%[60.1 µM],2%,-19%,x,-6%,18%,x,x,
CC1(OC(=O)c2ccc(Cl)nc2)C(=O)C=C2C=C3CCCN3C=C2C1=O (stereo not drawn),50µM*,25µM*,14µM*,u,u,u,67*,48*,
O=C1CCCC(O)=C1N=Nc1ccc2c(c1)OCO2,-27%,26%,-10%,-23%[57.1 µM],3%,17%,x,x,
O=c1c2ccccc2c(C=Nc2cccc(O)c2)c(O)n1-c1ccc2c(c1)OCO2,-22%,40µM*,13µM*,-34%[57.1 µM],-4%,u,u,u,
COc1cccc(C(=O)c2cn(CC(=O)NCc3ccccc3)c3nc(C)ccc3c2=O)c1,-8%,5%,-25%,x,20%,6%,x,x,
CCCN1CNc2c(c(=O)[nH]c(=S)n2CCc2ccsc2)C1,14%,x,x,x,7%,15%,x,x,
O=C(O)[C@@H]1CN[C@@H](C(=O)O)C1,8%[19.4 µM],x,x,x,x,x,x,x,
COc1cc2c(C#N)c(N3CCCC3)nc(N)c2c(N)n1,u,u,22µM*,u,u,8.9µM*!,38*,24*,
CN1N/C(=C\c2ccccc2)N=C2C(=O)N(C)C(=O)N=C21,u,x,x,x,u,-98%,2.7*,5.4*,
CCOc1ccccc1CNC(=O)C1CCCN(c2ncnc3onc(-c4ccc(F)cc4)c23)C1 (stereo not drawn),4%,29%,-12%,x,-2%,17%,x,x,
COc1ccc(-c2csc(NC(=O)CSc3n[nH]c(N)n3)n2)cc1,-5%,16%,-7%,-9%,-11%,168%,x,x,
O=C(N/N=C/c1ccc([N+](=O)[O-])o1)c1cc2ccccc2o1,u,u,u,-10%,-11%,u,x,x,
CCOC(=O)N/N=C\c1ccc(-c2cccc(C(F)(F)F)c2)o1,2%,29%,-9%,-23%,-12%,9%,x,x,
Cc1ccc(S(=O)(=O)N(CC(=O)O)Cc2ccco2)cc1,u,u,18µM*,-32%,-16%,28µM*,67*,19*,
COC(=O)c1ccc(COc2ccc(/C=N/Nc3cccc(C(=O)O)c3)cc2)cc1,u,-30%,18µM*,-6%[11.6 µM],-12%,32µM*,60*,27*,
CC(=O)c1ccc(NC(=O)CN2C(=O)CCc3cc(S(=O)(=O)N4CCC(C)CC4)ccc32)cc1,-10%[60.1 µM],35µM*,25µM*,x,-7%,u,53*,38*,Pol kappa inh-2=u
SMILES,Pol kappa inh-1,Pol beta inh,Pol eta inh-1,WRN inhibitor,FEN1 inhibitor,Pol iota inh,Pol iota confirm,Pol eta inh-2,others
CCC(C)NC(=O)C1CCN(C(=O)c2cc3sccc3n2Cc2ccc(Cl)cc2)CC1 (stereo not drawn),9%,17%,-16%,x,-2%,u,x,x,
O=c1[nH]c(=O)c2nc3c4ccccc4c4ccccc4c3nc2[nH]1,-25%,u,28µM*,u,u,87%,19*,x,Pol kappa inh-2=9.5*
O=C(C[N+]1(CCO)CCOCC1)c1cccs1,-9%,x,x,x,-17%,-26%,x,x,
O=C1NN(c2ccccc2)C(=O)/C1=C\c1ccc(-c2cc([N+](=O)[O-])ccc2O)o1,40µM*,10µM*,20µM*,-20%[11.6 µM],u,16µM*,u,27*,
COc1ccc(CNc2ccccc2C(=O)NCc2ccccc2)cc1COc1ccc(NC(C)=O)cc1,-26%,x,x,x,-13%,-1%,x,x,
CC(C)C[C@H](NC(=O)[C@H](C)NC(=O)CNC(=O)[C@H](CCCCN)NC(=O)[C@H](CCCN=C(N)N)NC(=O)[C@H](C)NC(=O)[C@H](Cc1ccccc1)NC(=O)[C@@H](N)CCCN=C(N)N)C(=O)N[C@@H](CCCN=C(N)N)C(=O)N[C@@H](CCC(N)=O)C(=O)N[C@@H](CCCCN)C(=O)N[C@@H](CC(N)=O)C(=O)N[C@H](C(N)=O)C(C)C,-11%[60.1 µM],x,x,x,x,x,x,x,
CN(C)c1ccc(CCC2C=Cc3ccccc32)cc1 (stereo not drawn),-4%,x,x,x,11%,2%,x,x,
CCCCn1cc(S(=O)(=O)c2ccc(CC)cc2)c(=O)c2cc(F)c(N3CCCC(C)C3)cc21 (stereo not drawn),-8%,-24%,-9%,x,-1%,4%,x,x,
CC(C)Oc1ccc(CNC(=O)Cn2nc(N3CCN(c4ccccc4)CC3)ccc2=O)cc1,8%,18%,-10%,x,-2%,14%,x,x,
